Assay [1] addresses Tyrosine-protein kinase CSK (Homo sapiens) (UniProt P41240). The note with it: at 1 µM.
For assay [2], the target named is T1, Discoidin domain-containing receptor 2 (Homo sapiens) (UniProt Q16832).
T1 sequence (whole entry): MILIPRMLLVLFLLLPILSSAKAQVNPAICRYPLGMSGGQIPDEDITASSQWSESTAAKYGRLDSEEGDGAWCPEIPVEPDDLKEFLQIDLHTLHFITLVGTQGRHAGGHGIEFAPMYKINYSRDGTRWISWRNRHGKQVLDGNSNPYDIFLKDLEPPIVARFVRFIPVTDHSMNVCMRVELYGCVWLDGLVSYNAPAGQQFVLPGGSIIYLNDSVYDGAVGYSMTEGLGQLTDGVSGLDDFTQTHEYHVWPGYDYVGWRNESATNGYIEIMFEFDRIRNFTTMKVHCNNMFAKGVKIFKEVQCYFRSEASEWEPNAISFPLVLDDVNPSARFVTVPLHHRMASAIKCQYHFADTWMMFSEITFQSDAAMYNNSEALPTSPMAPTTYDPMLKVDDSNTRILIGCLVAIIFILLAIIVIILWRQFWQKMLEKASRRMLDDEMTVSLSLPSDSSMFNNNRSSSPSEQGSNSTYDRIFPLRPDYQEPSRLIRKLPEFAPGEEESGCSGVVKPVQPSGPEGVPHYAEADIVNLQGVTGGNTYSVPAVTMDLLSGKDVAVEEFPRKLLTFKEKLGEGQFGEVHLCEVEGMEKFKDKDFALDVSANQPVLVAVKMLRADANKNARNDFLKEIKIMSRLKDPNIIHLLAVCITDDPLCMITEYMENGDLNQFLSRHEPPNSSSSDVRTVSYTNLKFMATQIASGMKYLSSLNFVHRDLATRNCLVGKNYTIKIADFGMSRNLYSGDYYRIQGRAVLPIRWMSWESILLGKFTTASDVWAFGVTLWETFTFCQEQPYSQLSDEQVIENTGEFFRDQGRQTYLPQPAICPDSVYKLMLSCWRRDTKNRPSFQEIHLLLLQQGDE
The note with it: at 0.1 µM.

Assay [3] addresses T1, Discoidin domain-containing receptor 2 (Homo sapiens). The following applies: at 1 µM.
The target of assay [4] is Epidermal growth factor receptor (Homo sapiens) (UniProt P00533). The note with it: at 0.1 µM.
For assay [5] the target is unchanged. The following applies: at 1 µM.
The test system of assay [6] is Epidermal growth factor receptor (Homo sapiens), P00533 [L858R]. The following applies: at 0.1 µM.
The test system is the same in assay [7]. The following applies: at 1 µM.
The test system of assay [8] is Epidermal growth factor receptor (Homo sapiens), P00533 [L861Q]. The following applies: at 0.1 µM.
The test system is the same in assay [9]. The following applies: at 1 µM.
The subject of assay [10] is Epidermal growth factor receptor (Homo sapiens), P00533 [T790M]. The note with it: at 0.1 µM.
For assay [11] the test system is unchanged. The note with it: at 1 µM.
The subject of assay [12] is Epidermal growth factor receptor (Homo sapiens), P00533 [L858R,T790M]. The note with it: at 0.1 µM.
Assay [13] has the same test system. The following applies: at 1 µM.
For assay [14], the target named is Ephrin type-A receptor 2 (Homo sapiens) (UniProt P29317). The following applies: at 0.1 µM.
The target is the same in assay [15]. The following applies: at 1 µM.
Assay [16] concerns the target T2, Ephrin type-A receptor 3 (Homo sapiens) (UniProt P29320).
T2 sequence (whole entry): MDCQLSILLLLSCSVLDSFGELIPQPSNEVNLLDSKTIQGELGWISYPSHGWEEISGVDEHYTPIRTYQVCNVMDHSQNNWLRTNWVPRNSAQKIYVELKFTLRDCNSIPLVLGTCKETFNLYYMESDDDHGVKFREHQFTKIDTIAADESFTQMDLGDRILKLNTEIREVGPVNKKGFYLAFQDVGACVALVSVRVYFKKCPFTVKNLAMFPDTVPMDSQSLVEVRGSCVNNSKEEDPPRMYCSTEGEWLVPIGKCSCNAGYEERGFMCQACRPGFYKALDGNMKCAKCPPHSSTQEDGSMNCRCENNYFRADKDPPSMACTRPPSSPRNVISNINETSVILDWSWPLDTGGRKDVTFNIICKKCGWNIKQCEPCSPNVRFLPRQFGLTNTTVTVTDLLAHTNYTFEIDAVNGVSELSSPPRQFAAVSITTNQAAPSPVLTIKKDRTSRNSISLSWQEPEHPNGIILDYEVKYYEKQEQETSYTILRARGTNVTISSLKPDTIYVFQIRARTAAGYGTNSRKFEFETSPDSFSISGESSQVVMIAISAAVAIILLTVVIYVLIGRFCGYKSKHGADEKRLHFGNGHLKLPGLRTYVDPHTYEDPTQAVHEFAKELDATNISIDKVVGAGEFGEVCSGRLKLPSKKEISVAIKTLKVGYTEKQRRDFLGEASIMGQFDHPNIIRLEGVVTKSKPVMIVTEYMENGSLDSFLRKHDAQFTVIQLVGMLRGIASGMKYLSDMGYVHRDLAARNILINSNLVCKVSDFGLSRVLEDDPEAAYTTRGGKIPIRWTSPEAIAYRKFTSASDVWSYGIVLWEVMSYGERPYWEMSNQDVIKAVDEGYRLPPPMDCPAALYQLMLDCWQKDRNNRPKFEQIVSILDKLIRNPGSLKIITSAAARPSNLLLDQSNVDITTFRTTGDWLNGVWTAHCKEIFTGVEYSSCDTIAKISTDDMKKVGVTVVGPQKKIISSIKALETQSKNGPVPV
The note with it: at 0.1 µM.

Assay [17] deals with T2, Ephrin type-A receptor 3 (Homo sapiens). The note with it: at 1 µM.
Assay [18] concerns the target Ephrin type-A receptor 4 (Homo sapiens) (UniProt P54764). The following applies: at 0.1 µM.
The target is the same in assay [19]. The note with it: at 1 µM.
Assay [20] addresses T3, Ephrin type-B receptor 2 (Homo sapiens) (UniProt P29323).
T3 sequence (whole entry): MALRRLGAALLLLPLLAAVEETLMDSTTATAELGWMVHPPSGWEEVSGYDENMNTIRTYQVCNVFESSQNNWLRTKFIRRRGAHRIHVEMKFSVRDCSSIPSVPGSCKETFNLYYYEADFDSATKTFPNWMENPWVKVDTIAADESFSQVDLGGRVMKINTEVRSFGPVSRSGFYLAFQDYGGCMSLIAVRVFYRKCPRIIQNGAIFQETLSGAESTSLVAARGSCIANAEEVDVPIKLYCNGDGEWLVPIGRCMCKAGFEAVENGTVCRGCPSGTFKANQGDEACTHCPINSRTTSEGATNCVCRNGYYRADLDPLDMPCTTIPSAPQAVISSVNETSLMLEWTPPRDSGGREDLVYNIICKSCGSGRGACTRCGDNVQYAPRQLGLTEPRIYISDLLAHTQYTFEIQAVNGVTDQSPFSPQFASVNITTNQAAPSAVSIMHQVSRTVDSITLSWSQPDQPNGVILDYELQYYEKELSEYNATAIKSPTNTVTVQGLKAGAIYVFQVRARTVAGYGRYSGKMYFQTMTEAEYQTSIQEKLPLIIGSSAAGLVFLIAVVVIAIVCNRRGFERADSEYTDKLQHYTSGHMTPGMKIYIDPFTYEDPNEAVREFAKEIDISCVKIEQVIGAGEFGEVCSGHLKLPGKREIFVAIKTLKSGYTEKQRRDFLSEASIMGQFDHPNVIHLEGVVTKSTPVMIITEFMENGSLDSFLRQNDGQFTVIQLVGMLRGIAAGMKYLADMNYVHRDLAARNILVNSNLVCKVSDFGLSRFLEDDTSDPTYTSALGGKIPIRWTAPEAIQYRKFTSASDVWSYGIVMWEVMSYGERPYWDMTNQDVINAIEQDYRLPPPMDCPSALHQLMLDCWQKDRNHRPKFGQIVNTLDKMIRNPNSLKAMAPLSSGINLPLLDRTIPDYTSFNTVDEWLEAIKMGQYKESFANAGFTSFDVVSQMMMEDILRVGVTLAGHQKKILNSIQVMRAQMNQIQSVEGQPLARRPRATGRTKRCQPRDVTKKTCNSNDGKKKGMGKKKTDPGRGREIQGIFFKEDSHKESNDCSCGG
The following applies: at 0.1 µM.

Six molecules from ChEMBL document CHEMBL1961873, “Compounds: GSK PKIS; Assays: Nanosyn kinase panel” (2012) can be followed below.

For orientation: inhibition means the relative decrease from the control value, in per cent.

Structures are written as SMILES.

Ephrin type-A receptor 2 (Homo sapiens), sequence (P29317 whole entry): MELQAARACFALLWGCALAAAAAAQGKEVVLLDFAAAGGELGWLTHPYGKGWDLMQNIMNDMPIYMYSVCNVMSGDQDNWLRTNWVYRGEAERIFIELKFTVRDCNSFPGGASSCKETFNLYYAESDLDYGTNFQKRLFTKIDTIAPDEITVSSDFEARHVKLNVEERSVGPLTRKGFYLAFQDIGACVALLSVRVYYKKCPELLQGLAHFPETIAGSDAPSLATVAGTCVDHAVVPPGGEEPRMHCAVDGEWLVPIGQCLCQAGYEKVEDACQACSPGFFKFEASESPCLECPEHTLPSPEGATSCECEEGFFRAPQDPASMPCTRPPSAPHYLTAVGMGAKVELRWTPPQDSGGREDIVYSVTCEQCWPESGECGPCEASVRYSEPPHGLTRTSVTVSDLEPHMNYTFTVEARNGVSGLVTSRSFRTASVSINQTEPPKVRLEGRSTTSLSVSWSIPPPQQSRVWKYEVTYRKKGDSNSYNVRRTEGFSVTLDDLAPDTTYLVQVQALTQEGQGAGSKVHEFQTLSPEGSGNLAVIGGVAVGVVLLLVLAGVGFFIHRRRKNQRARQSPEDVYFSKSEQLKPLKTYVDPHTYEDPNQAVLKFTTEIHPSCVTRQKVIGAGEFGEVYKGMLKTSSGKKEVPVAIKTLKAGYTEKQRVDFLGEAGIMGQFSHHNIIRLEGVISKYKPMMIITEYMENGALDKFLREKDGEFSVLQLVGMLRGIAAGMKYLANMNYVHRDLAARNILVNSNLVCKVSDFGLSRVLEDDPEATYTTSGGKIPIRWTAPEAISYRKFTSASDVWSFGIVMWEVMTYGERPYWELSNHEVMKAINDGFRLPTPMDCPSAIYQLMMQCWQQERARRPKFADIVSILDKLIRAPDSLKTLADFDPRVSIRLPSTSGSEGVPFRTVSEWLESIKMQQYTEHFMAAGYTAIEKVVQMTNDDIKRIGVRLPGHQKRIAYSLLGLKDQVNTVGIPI
Epidermal growth factor receptor (Homo sapiens), P00533 [T790M], sequence (P00533 whole entry T790M): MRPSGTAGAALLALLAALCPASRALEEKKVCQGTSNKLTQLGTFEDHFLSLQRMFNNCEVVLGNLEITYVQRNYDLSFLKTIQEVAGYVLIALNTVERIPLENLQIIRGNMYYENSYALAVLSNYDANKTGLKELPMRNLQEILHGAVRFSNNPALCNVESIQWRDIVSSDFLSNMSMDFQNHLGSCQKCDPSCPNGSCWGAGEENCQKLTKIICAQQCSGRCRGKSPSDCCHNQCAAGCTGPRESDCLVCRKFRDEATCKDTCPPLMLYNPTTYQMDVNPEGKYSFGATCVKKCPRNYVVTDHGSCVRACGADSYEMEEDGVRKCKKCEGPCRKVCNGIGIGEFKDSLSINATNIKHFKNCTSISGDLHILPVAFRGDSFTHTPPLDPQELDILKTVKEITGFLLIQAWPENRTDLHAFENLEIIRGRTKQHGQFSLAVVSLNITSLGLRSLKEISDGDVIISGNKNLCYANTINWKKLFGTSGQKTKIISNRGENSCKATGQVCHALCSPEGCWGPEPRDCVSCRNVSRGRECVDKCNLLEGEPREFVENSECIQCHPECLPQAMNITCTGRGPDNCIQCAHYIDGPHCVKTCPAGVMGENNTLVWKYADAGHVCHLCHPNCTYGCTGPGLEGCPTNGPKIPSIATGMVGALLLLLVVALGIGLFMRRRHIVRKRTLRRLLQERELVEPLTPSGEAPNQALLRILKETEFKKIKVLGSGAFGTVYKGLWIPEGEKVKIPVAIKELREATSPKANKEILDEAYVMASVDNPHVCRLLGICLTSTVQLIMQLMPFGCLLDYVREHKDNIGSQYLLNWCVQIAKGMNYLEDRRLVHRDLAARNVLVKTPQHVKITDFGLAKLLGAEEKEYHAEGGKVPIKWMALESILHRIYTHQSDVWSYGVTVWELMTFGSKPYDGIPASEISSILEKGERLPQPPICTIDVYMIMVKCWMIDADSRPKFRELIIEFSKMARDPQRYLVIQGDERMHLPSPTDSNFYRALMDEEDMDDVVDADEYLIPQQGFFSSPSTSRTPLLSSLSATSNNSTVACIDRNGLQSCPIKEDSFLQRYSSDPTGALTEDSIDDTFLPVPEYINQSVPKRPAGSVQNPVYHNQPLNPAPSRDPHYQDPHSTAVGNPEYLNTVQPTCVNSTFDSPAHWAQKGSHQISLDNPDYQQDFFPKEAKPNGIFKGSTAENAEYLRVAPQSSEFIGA
Epidermal growth factor receptor (Homo sapiens), P00533 [L858R], sequence (P00533 whole entry L858R): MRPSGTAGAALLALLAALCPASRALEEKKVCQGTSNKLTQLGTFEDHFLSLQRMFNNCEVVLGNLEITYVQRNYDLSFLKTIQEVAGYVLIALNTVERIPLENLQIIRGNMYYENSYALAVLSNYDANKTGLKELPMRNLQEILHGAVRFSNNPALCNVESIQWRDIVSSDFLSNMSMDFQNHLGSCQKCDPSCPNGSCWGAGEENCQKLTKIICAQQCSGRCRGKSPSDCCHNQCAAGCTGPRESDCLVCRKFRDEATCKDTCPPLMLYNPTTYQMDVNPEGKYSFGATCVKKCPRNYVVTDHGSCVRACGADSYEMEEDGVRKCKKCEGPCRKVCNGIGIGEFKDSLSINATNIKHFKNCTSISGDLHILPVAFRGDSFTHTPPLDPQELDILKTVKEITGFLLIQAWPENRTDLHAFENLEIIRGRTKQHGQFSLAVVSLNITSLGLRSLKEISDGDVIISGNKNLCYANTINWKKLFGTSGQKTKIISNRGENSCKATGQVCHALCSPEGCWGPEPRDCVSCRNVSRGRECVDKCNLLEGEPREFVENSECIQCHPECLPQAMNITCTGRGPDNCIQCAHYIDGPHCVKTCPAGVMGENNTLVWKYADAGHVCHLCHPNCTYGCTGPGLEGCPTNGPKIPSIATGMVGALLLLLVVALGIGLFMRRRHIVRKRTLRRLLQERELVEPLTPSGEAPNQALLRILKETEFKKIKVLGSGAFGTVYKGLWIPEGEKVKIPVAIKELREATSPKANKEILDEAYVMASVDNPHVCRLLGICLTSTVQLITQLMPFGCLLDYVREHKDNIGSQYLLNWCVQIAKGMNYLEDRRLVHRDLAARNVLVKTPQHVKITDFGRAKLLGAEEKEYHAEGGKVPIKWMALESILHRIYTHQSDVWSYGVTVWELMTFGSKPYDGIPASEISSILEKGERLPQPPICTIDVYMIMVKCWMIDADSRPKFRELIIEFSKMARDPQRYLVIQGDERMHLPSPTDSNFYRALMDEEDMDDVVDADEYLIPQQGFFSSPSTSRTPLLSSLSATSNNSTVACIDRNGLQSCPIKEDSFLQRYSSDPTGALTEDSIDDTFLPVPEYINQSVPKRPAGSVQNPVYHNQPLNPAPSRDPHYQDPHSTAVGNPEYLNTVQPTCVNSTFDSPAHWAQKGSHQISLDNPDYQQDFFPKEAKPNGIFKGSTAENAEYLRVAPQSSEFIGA
Epidermal growth factor receptor (Homo sapiens), P00533 [L858R,T790M], sequence (P00533 whole entry T790M/L858R, looked up): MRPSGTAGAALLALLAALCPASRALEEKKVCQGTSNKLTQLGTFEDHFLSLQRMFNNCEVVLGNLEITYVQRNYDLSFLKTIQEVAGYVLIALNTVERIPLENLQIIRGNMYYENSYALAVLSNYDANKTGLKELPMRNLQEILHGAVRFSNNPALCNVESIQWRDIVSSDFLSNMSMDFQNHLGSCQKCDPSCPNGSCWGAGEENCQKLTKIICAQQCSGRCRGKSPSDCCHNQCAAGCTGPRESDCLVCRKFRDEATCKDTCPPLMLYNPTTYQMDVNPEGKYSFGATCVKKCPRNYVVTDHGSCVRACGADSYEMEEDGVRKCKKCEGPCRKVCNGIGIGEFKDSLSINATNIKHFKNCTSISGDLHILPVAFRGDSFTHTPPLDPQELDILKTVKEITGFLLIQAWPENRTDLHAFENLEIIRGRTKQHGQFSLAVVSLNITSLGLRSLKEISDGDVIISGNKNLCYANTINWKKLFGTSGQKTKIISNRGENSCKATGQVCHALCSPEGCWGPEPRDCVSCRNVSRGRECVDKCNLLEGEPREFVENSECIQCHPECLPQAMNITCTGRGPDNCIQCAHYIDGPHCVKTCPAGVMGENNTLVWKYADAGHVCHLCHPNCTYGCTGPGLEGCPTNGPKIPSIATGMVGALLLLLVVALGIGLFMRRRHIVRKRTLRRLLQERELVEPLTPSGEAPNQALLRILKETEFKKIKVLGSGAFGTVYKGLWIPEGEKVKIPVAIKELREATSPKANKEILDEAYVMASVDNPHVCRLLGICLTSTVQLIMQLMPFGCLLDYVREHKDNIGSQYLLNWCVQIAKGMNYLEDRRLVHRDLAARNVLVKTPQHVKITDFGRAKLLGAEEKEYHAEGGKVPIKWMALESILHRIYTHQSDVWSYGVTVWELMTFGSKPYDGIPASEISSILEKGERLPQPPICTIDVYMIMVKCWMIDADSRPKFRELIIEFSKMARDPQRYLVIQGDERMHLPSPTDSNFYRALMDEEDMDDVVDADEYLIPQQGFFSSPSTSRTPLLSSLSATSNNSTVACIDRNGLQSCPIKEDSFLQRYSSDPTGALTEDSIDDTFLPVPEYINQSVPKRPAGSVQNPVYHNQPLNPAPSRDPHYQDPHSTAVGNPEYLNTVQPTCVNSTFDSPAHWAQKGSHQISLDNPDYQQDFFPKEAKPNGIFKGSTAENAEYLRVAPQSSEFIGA
Tyrosine-protein kinase CSK (Homo sapiens), sequence (P41240 2-450 limits assumed): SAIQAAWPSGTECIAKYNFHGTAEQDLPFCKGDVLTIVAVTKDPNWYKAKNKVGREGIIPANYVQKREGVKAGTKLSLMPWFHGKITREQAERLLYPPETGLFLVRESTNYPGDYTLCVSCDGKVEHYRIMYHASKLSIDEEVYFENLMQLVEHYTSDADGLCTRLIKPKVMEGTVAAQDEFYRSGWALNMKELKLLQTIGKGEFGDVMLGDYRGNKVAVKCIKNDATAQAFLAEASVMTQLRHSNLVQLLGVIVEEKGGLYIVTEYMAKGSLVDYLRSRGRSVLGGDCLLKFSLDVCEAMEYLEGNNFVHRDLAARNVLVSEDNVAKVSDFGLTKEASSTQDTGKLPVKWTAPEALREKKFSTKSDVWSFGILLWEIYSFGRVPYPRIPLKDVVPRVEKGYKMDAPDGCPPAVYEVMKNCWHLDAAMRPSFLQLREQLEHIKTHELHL

Regarding `COC(=O)c1sc(-n2cnc3cc(OC)c(OC)cc32)cc1OCc1ccccc1C(F)(F)F`, the inhibition in [1] is 0.42%; in [2], 2.46%; in [3], 2.44%; in [4], -0.33%; in assay [5], 2.22%; in assay [6], 1.6%. Moreover, the inhibition was 6.95% in assay [7]; 3.31% in [8]; 0.15% in [9]; 1.36% in assay [10]; -0.3% in [11]; -1.64% in assay [12]. For the same molecule, the inhibition is 1.53% in assay [13]; 2.23% in assay [14]; 3.86% in [15]; 4.53% in assay [16]; 3.54% in [17]; 9.09% in [18]. Besides, the inhibition in [19] is 4.17%; in assay [20], 6.43%.
Turning to `CCN(CC)S(=O)(=O)c1ccc(OC)c(Nc2ncc(-c3ccccc3)o2)c1`, the inhibition in assay [1] worked out at 5.35%; in [2], 7.09%; in assay [3], 17.5%; in assay [4] it was 3.51%; in assay [5], 3.96%; in assay [6] it was 4.33%. For the same molecule, the inhibition was 11.6% in [7]; 3.42% in assay [8]; 2.22% in assay [9]; 1.36% in assay [10]; 2.04% in assay [11]; 0.39% in [12]. Also, the inhibition was -0.47% in assay [13]; 4.36% in assay [14]; 2.14% in assay [15]; 2.4% in assay [16]; 2.35% in assay [17]; 9.54% in assay [18]. In addition, the inhibition in [19] came out at 13.8%; in assay [20] it was 5.55%.
For the molecule `CNC(=O)c1cccc(C#Cc2cncnc2Nc2ccc(OCc3cccc(F)c3)c(Cl)c2)c1`, the inhibition in assay [1] was found to be 3.24%; in [2], 0.18%; in assay [3], 4.52%; in assay [4] it was 62.1%; in assay [5] it was 82.2%; in assay [6], 13.8%. Further, the inhibition in [7] is 62.1%; in assay [8], 25.9%; in assay [9] it was 45.7%; in [10], 1.03%; in assay [11], 4.1%; in assay [12], -0.69%. The inhibition in [13] was 1.65%; in assay [14], 2.11%; in assay [15] it was -0.11%; in assay [16] it was 1.08%; in assay [17] it was 0.39%; in assay [18], 5.81%. Moreover, the inhibition was found to be 6.8% in [19] and 3.54% in assay [20].
Turning to `COC(=O)Nc1nc2ccc(Oc3ccc(NC(=O)Nc4cccc(Cl)c4)cc3)cc2[nH]1`, the inhibition in [1] was 5.95%; in assay [2], 84.2%; in [3], 85.2%; in assay [4] it was 3.42%; in [5], 7.64%; in assay [6] it was -0.65%. Also, the inhibition was 2.43% in assay [7]; -0.21% in assay [8]; -0.8% in assay [9]; -1.18% in assay [10]; -0.68% in assay [11]; -2.96% in assay [12]. The inhibition in assay [13] came to 0.71%; in assay [14], 7.68%; in assay [15], 41.2%; in assay [16], 4.1%; in assay [17] it was 8.5%; in assay [18], 22.3%. Also, the inhibition in assay [19] came out at 62.9%; in assay [20], 36.9%.
Regarding `CCn1c(-c2nonc2N)nc2c(C#CC(C)(C)O)ncc(OC3CCNCC3)c21`, the inhibition in [1] is 1.26%; in assay [2] it was 0.94%; in assay [3], 1.03%; in [4], 1.89%; in [5] it was 3.18%; in assay [6] it was -0.6%. The inhibition is 2.18% in [7]; -0.91% in assay [8]; -0.16% in assay [9]; -0.25% in assay [10]; 1.16% in [11]; 1.78% in assay [12]. Further, the inhibition in assay [13] amounted to 0.14%; in assay [14] it was 1.52%; in assay [15], 0.34%; in [16] it was 1.03%; in assay [17] it was 3.69%; in [18], 4.06%. For the same molecule, the inhibition was 6.59% in [19] and -2.87% in [20].
Take `COc1cc2ncn(-c3cc(OCc4ccccc4C(F)(F)F)c(C(=O)N(C)C)s3)c2cc1OC`: the inhibition in [1] was 0.02%; in [2], 0.21%; in assay [3], -0.91%; in assay [4], 0.21%; in assay [5] it was 0.03%; in assay [6], -1.55%. The inhibition in [7] was -0.64%; in assay [8], -1.32%; in assay [9] it was -1.92%; in [10], -1.33%; in assay [11] it was -1.36%; in assay [12], 0.72%. The inhibition was -1.46% in assay [13]; -1.69% in assay [14]; -2.94% in [15]; 2.89% in [16]; 1.92% in assay [17]; 2.87% in assay [18]. Further, the inhibition in [19] came to 4.19%; in assay [20] it was 0.66%.
